# Records with an inconclusive call do not appear. Calls of active or inactive are those of the source. The call rests on the fitted dose curve; in most records, active means well fitted cell-killing curve with a large enough effect in the repeat runs; inconclusive means weak or mixed curves; inactive means flat fitted curve, though single readings scatter.
# Assay: qHTS RealTime-Glo MT Cell Viability Assay in HepG2 cells - 32 hour (AID 1224877); further: nearly all actives have a fitted effect of over 55% in size
# Conditions: RealTime-Glo luminescence; series mostly up to 76.8 µM; activity change, negative = cytotoxic: at the top concentration
# Excerpt: U.S. Tox21 Program National Center for Advancing Translational Sciences [NCATS] NIH Chemical Genomics Center [NCGC] U.S. Environmental Protection Agency [EPA] National Institutes of Environmental Health Sciences [NIEHS] National Toxicology Program [NTP] U.S. Food and Drug Administration [FDA] Tox21 Assay Overview: Measure of cell viability is critical in the cell-base assay. Analysis of cell viability is necessary for the characterization of cell responses to cytotoxic drugs and environmental stress. A RealTime-Glo MT Cell Viability Assay to monitor cell viability in real time of continues cell culture during 40 hours of compound treatment was used to screen Tox21 10K library compounds in HepG2 cells. The RealTime-Glo MT Cell Viability Assay is a nonlytic, homogeneous, bioluminescent method to measure cell viability in real time using a simple, plate-based method. The assay involves adding NanoLuc luciferase and a cell-permeant prosubstrate to cells in culture. Viable cells reduce the proprietary prosubstrate to generate a substrate for NanoLuc luciferase. This substrate diffuses from cells into the surrounding culture medium, where it is rapidly used by the NanoLuc Enzyme to produce a luminescent signal. The signal correlates with the number of viable cells, making the assay well suited for cytotoxicity studies.
# Tox21 Assay Protocol Summary: The mixture of HepG2 cell suspension and reagents were dispensed at 600cells/6 ul/well in 1536-well tissue culture treated black solid bottom plates using a Multidrop dispenser. After the assay plates were incubated at a 37 C/5% CO2 incubator for 5 hours, 23 nL of compounds dissolved in DMSO, positive and negative controls was transferred to the assay plate by a pintool work station. The plates were incubated at 37 C for 40 hours. The luminescence intensity were measured at 0h, 8h, 16h, 24h, 32h and 40h time points using ViewLux plate reader during compound treatment.
# On the % scale 0 is the no-effect control and ±100 the full control effect; potency means the concentration at half of the fitted maximal effect.
SMILES,"activity change, negative = cytotoxic",Potency
C=CCBr,2.62% (inactive),–
Cc1ccccc1OP(=O)(Oc1ccccc1C)Oc1ccccc1C,-8.84% (inactive),–
[O]=[Cr][O][Cr]=[O],-0.214% (inactive),–
O=C(CCCCl)c1ccc(F)cc1,1.16% [at 35.3 µM] (inactive),–
C[C@]12CC[C@H]3[C@@H](CCC4=CC(=O)CC[C@@H]43)[C@@H]1CC[C@@H]2OC(=O)CCc1ccco1,-10.1% [at 35.3 µM] (inactive),–
NC(=O)C(Cl)Cl,1.7% (inactive),–
N#Cc1c[nH]cc1-c1cccc2c1OC(F)(F)O2,-14.3% (inactive),–
CNC(=O)Oc1cc(C)cc(C(C)C)c1,1.14% (inactive),–
COC(=O)c1ccccc1S(=O)(=O)NC(=O)Nc1nc(C)nc(OC)n1,3.46% (inactive),–
CSC(C)(C)/C=N/O,3.41% (inactive),–
Brc1ccc(Oc2ccc(Br)cc2Br)c(Br)c1,-0.429% (inactive),–
Clc1cc(Cl)c(-c2cc(Cl)c(Cl)cc2Cl)cc1Cl,2.97% [at 35.3 µM] (inactive),–
O=c1c2ccccc2c(=O)c2c1cc(Cl)c1[nH]c3c([nH]c12)c(Cl)cc1c(=O)c2ccccc2c(=O)c13,-9.63% (inactive),–
COC(=O)N(OC)c1ccccc1COc1ccn(-c2ccc(Cl)cc2)n1,-16.8% (inactive),–
CCCCC(CC)COC(=O)OOC(C)(C)C (stereo not given),-16.2% (inactive),–
CC[N+]1(CC)CCC(OC(=O)C(O)(c2ccccc2)c2ccccc2)C1 (stereo not given),2.2% [at 35.3 µM] (inactive),–
O=S(=O)(O)F,1.13% (inactive),–
CC(O)C(=O)[O][Hg][c]1ccccc1 (stereo not given),–,2750 nM (active)
O=C(O)CCCCCCNC1c2ccccc2CCc2ccccc21,4.35% [at 35.3 µM] (inactive),–
O=C(N[C@H]1N=C(c2ccccc2F)c2cccc3c2N(CC3)C1=O)c1cc2ccccc2[nH]1,-20.1% [at 35.3 µM] (inactive),–

SMILES,"activity change, negative = cytotoxic",Potency
CCCCn1cc[n+](C)c1.[Cl][Fe-]([Cl])([Cl])[Cl],0.0346% (inactive),–
S=C=Nc1ccccc1,4.42% (inactive),–
Clc1c(Cl)c(Cl)c(Cl)c(Cl)c1Cl,0.7% [at 6.97 µM] (inactive),–
CCOP(=O)(OCC)Oc1nc(Cl)c(Cl)cc1Cl,-5.13% (inactive),–
CC(=O)[O-].CC(=O)[O-].O.O.O.[Pb+2],-14% (inactive),–
CCNc1nc(NC(C)C(C)C)nc(SC)n1 (stereo not given),-0.251% (inactive),–
c1csc(-c2ccc(-c3cccs3)s2)c1,-21.3% (inactive),–
Nc1ccc(N=Nc2ccccc2)cc1,-7.63% (inactive),–
CCOP(=S)(OCC)SC(CCl)N1C(=O)c2ccccc2C1=O (stereo not given),-9.44% (inactive),–
Oc1ccc2[nH]cc(CCCCN3CC=C(c4ccccc4)CC3)c2c1,-20.1% [at 35.3 µM] (inactive),–
CN1[C@@H]2CC[C@H]1CC(O)C2 (stereo not given in full),3.46% (inactive),–
CCNS(=O)(=O)C(F)(F)C(F)(F)C(F)(F)C(F)(F)C(F)(F)C(F)(F)C(F)(F)C(F)(F)F,-4% (inactive),–
N#Cc1c2ccccc2cc2ccccc12,2.27% (inactive),–
CC(C)Br,-11.3% (inactive),–
CC(Cc1ccc(OCC(=O)O)cc1)NCC(O)c1csc(C(F)(F)F)n1 (stereo not given),2.2% (inactive),–
ClCBr,-0.251% (inactive),–
CC(C)C(Nc1ccc(C(F)(F)F)cc1Cl)C(=O)OC(C#N)c1cccc(Oc2ccccc2)c1 (stereo not given),0.658% (inactive),–
[Cl][Hg][c]1ccccc1,–,2750 nM (active)
CN(C)c1ccc(N)cc1,-16.7% (inactive),–
C#CCO,-2.45% (inactive),–

# From PubChem BioAssay (Tox21)
